Data on 16 compounds can be found in PubChem BioAssay (NCI).

Some test systems named below: EKVX NSCLC; SN12C renal; UO-31 renal; TK-10 renal; ACHN renal; A498 renal; CCRF-CEM leukemia; MOLT-4 leukemia.
Common to all, as to assay: NCI-60 one-dose screen, 48 h (100 = growth as untreated, 0 = no growth, -100 = all killed)
Holding throughout (settings): 10 µM unless noted

Compounds without any hit were thinned out: in the full panel of roughly 83,000, 20% have a hit.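 Values shown are percent growth following 48 h exposure of cells in 96-well plates to a single concentration of compound; below 10 was considered active.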 A number with no mark means an inactive call. Calls of active or inactive are those of the source.

In the case of `CNC(=O)c1cc(Oc2ccc(NC(=O)c3nc(S(C)(=O)=O)n(C)c3-c3ccc(F)cc3)cc2)ccn1`, the growth with EKVX NSCLC is 71.2%; with SN12C renal it was 54.9%; with UO-31 renal it was 47.9%; with TK-10 renal, 68.5%; in the experiment on ACHN renal it was 45.8%; in the experiment with A498 renal it was 38%. Further, the growth is 85% in the experiment with CCRF-CEM leukemia and 62.4% in the experiment on MOLT-4 leukemia.

As to `COc1ccc([C@@H]2[C@@H](Cl)C(=O)N2c2cc(OC)c(OC)c(OC)c2)cc1C`, the growth in the experiment with EKVX NSCLC was 44.2%; in the experiment on SN12C renal, 31.2%; in the experiment with UO-31 renal it was 38.8%; in the experiment on TK-10 renal it was 71.3%; in the experiment on ACHN renal it was 31.6%; in the experiment on A498 renal it was -7.32% (active). Moreover, the growth in the experiment with CCRF-CEM leukemia is 9.56% (active); in the experiment on MOLT-4 leukemia it was 8.89% (active).

Consider `Cc1ccc(NC(=O)c2nc(S(C)(=O)=O)oc2-c2ccc(F)cc2)cc1Nc1ccc2ncn(C)c(=O)c2c1`, for which the growth with EKVX NSCLC is 72.7%; in the experiment on SN12C renal it was 67.7%; with UO-31 renal, 72.5%; with TK-10 renal, 90.8%; in the experiment on ACHN renal it was 48.4%; in the experiment on A498 renal it was 130%. The results for the growth in the experiment on CCRF-CEM leukemia and in the experiment on MOLT-4 leukemia were 16.3% and -5.15% (active), respectively.

Take `CNC(=O)c1cc(Oc2ccc(NC(=O)c3nc(S(C)(=O)=O)sc3-c3ccc(F)cc3)cc2)ccn1`: the growth in the experiment on EKVX NSCLC is 77.8%; with SN12C renal it was 97.5%; in the experiment with UO-31 renal, 87.5%; in the experiment with TK-10 renal, 77%; in the experiment on ACHN renal, 90.8%; in the experiment on A498 renal, 99.6%. In addition, the growth in the experiment on CCRF-CEM leukemia is 85.9%; with MOLT-4 leukemia it was 83.1%.

With `Cc1ccc(NC(=O)c2[nH]c(SCCN(C)C)nc2-c2ccc(F)cc2)cc1C#Cc1cnc2cccnn12`, the growth is 38.2% in the experiment on EKVX NSCLC; 87.3% in the experiment on SN12C renal; -77.2% (active) with UO-31 renal; 105% with TK-10 renal; -88% (active) in the experiment with ACHN renal; 102% in the experiment on A498 renal. For the same compound, the figures for the growth with CCRF-CEM leukemia and with MOLT-4 leukemia were 1.64% (active) and 55.1%, respectively.

Regarding `COc1ccc(/C(=C\c2cc(OC)c(OC)c(OC)c2)C(=O)N2CCNCC2)cc1`, the growth is 105% in the experiment on EKVX NSCLC; 101% with SN12C renal; 83.4% in the experiment with UO-31 renal; 94.6% in the experiment on TK-10 renal; 98% with ACHN renal; 85.6% in the experiment with A498 renal. For the same compound, the growth in the experiment with CCRF-CEM leukemia is 96.1%; in the experiment with MOLT-4 leukemia it was 87.2%.

For the compound `O=C(O)/C=C(\c1nc2ccc([N+](=O)[O-])cc2[nH]1)c1cc(Cl)ccc1O`, the growth is 17.6% with EKVX NSCLC; 13.1% in the experiment with SN12C renal; 17% with UO-31 renal; 27.4% in the experiment with TK-10 renal; 12.5% in the experiment with ACHN renal; 7.28% (active) with A498 renal. Further, the growth in the experiment on CCRF-CEM leukemia is 0.888% (active); with MOLT-4 leukemia it was -4.02% (active).

As to `c1ccc(-c2[nH]c3ccccc3c2-c2ccccc2)cc1`, the growth in the experiment on EKVX NSCLC is 77.1%; in the experiment on SN12C renal, 91.8%; with UO-31 renal, 88.6%; in the experiment with TK-10 renal, 107%; with ACHN renal, 93.2%; in the experiment on A498 renal it was 92.8%. For the same compound, the growth in the experiment on CCRF-CEM leukemia is 47.6%; with MOLT-4 leukemia, 66.2%.

Consider `COc1ccc(/C=C(/C(=O)N2CCN(c3ccccc3)CC2)c2cc(OC)c(OC)c(OC)c2)cc1O`, for which the growth is 41% in the experiment on EKVX NSCLC; 31.4% in the experiment on SN12C renal; 45.6% in the experiment on UO-31 renal; 64% with TK-10 renal; 33.1% in the experiment with ACHN renal; -3.6% (active) with A498 renal. Besides, the values for the growth in the experiment on CCRF-CEM leukemia and in the experiment on MOLT-4 leukemia were 8.16% (active) and 8.78% (active), respectively.

Turning to `Cc1ccc(NC(=O)c2[nH]c(SCCN(C)C)nc2-c2ccc(F)cc2)cc1Nc1ccc2ncn(C)c(=O)c2c1`, the growth with EKVX NSCLC was 75.2%; with SN12C renal, 64.6%; in the experiment on UO-31 renal it was 31.4%; with TK-10 renal, 63%; with ACHN renal it was 69%; with A498 renal it was 61.2%. The growth in the experiment on CCRF-CEM leukemia is 61.6%; with MOLT-4 leukemia it was 41.2%.

With `CC(OC(=O)Nc1cccc(Cl)c1)C(=O)O` (stereo unspecified), the growth with EKVX NSCLC is 103%; in the experiment with SN12C renal it was 92.7%; in the experiment on UO-31 renal, 90.7%; in the experiment on TK-10 renal, 102%; with ACHN renal, 97.4%; in the experiment with A498 renal, 23.2%. Besides, the growth in the experiment with CCRF-CEM leukemia is 101%.

With `O=c1[nH]cnc2nc[nH]c12`, the growth is 81.6% in the experiment with EKVX NSCLC; 96.7% with SN12C renal; 94.2% in the experiment with UO-31 renal; 115% in the experiment on TK-10 renal; 103% in the experiment on ACHN renal; 87.9% in the experiment with A498 renal. The growth was 120% in the experiment on CCRF-CEM leukemia and -45.9% (active) in the experiment with MOLT-4 leukemia.

On to `CCOc1c(C#N)c2c(N)ncnc2n1C1OC(CO)C(O)C1O` (stereo unspecified), for which the growth is 58.4% in the experiment on EKVX NSCLC; 39.2% in the experiment on SN12C renal; 6.4% (active) in the experiment on UO-31 renal; 88.4% in the experiment on TK-10 renal; 33.9% in the experiment on ACHN renal; -13% (active) in the experiment on A498 renal. Moreover, the growth with CCRF-CEM leukemia is -8.09% (active).

Consider `COCCOCCOCc1n(Cc2ccc3ccccc3n2)c2ccccc2[n+]1Cc1ccc2ccccc2c1`, for which the growth in the experiment on EKVX NSCLC is 31%; in the experiment with SN12C renal, 5.5% (active); in the experiment on UO-31 renal, 79.2%; in the experiment on TK-10 renal it was -8.46% (active); in the experiment with ACHN renal, 71.1%; in the experiment with A498 renal, -15.8% (active). For the same compound, the growth in the experiment on CCRF-CEM leukemia was 1.17% (active); with MOLT-4 leukemia, -20.5% (active).

Regarding `CCCCN(CCCC)CCCN=c1nc2c(c(N)n1-c1ccccc1)c(=S)n(-c1ccccc1)c(=S)n2-c1ccccc1`, the growth was -74.2% (active) in the experiment with EKVX NSCLC; -99.2% (active) in the experiment with SN12C renal; -80.9% (active) in the experiment on UO-31 renal; -89.6% (active) with TK-10 renal; -95.8% (active) in the experiment on ACHN renal; -100% (active) with A498 renal. Besides, the figures for the growth in the experiment on CCRF-CEM leukemia and in the experiment with MOLT-4 leukemia were -78.4% (active) and -55.8% (active), respectively.

Turning to `CCCc1n(Cc2ccc3ccccc3n2)cc[n+]1Cc1ccc2ccccc2c1`, the growth with EKVX NSCLC was 41.6%; in the experiment on SN12C renal, -0.216% (active); in the experiment on UO-31 renal, 73.8%; in the experiment with TK-10 renal, -4.74% (active); in the experiment on ACHN renal, 81.7%; with A498 renal, -3.21% (active). Moreover, the growth in the experiment on CCRF-CEM leukemia is 9.37% (active); with MOLT-4 leukemia, -1.31% (active).
